Assay results: PubChem BioAssay (NCATS)
Inconclusive results are not listed. Entries that show only a call come without a potency. Values without a mark were called inactive. The source made the active and inactive calls. Calls follow the shape of the dose curve; as a rule, active = well fitted inhibition curve with a large enough effect; inconclusive = small, poorly fitted or top-dose-only effect; inactive = no such curve, though single readings can be large or run the other way.

Columns and labels:
[1] = qHTS for Inhibitors of the Aldehyde Dehydrogenase Family (ALDH1A2, ALDH1A3, ALDH2, ALDH3A1) (AID 2061307); also: nearly all actives have a fitted effect of over 50% in size; as to potency: test system not described further here; potency is read from the fitted curve at half-maximal effect
[2] = target: Retinaldehyde dehydrogenase 3 (Homo sapiens) (UniProt P47895); assay: qHTS for Inhibitors of the Aldehyde Dehydrogenase Family (ALDH1A3) Confirmatory screens (AID 2061311); also: nearly all actives have a fitted effect of over 60% in size; also: potency is read from the fitted curve at half-maximal effect
[3] = target: Retinal dehydrogenase 2 (Homo sapiens) (UniProt O94788); assay: qHTS for Inhibitors of the Aldehyde Dehydrogenase Family (ALDH1A2) Confirmation screens (AID 2061314); also: nearly all actives have a fitted effect of over 65% in size; also: potency is read from the fitted curve at half-maximal effect
[4] = target: Retinaldehyde dehydrogenase 3 (Homo sapiens) (UniProt P47895); assay: qHTS for Inhibitors of the Aldehyde Dehydrogenase Family (ALDH1A3) Primary screen (AID 2061315)
[5] = target: Aldehyde dehydrogenase 1A1 (Homo sapiens) (UniProt P00352); assay: qHTS for Inhibitors of the Aldehyde Dehydrogenase Family (ALDH1A1) Confirmatory screens (AID 2061316); also: nearly all actives have a fitted effect of over 65% in size; also: potency is read from the fitted curve at half-maximal effect

## O=C1Cc2cc(S(=O)(=O)N3CCNCC3)ccc2N1
[1]
  Potency: inactive
[2]
  Potency: inactive
[3]
  Potency: 17.9 µM (active)
[4]
  Potency: inactive

## CSCCC(NS(=O)(=O)c1ccc2c(c1)oc(=O)n2C)C(=O)N1CCN(c2ccc(C(C)=O)cc2)CC1 (stereo unspecified)
[1]
  Potency: inactive
[2]
  Potency: inactive
[3]
  Potency: inactive
[5]
  Potency: inactive

## Cc1nc(C(C)Nc2ncnc3ccc(-c4ccc5c(c4)OCO5)cc23)cs1 (stereo unspecified)
[1]
  Potency: inactive
[2]
  Potency: inactive
[3]
  Potency: inactive
[4]
  Potency: inactive

## COc1ccc(C2=Nn3c(nnc3-c3ccccc3OC)SC2)cc1OC1CCCC1
[1]
  Potency: 15.8 µM (active)
[2]
  Potency: 22.4 µM (active)
[3]
  Potency: 6.34 µM (active)
[4]
  Potency: inactive

## CC(C)CCN(C)Cc1ccc(-c2ccccc2)cc1
[1]
  Potency: 25.1 µM (active)
[2]
  Potency: 4.19 µM (active)
[3]
  Potency: inactive

## CC(C)(C)c1ccc(S(=O)(=O)c2cnc(SCC(=O)Nc3ccc(F)c(Cl)c3)[nH]c2=O)cc1
[1]
  Potency: 12.7 µM (active)
[2]
  Potency: inactive
[3]
  Potency: 14.2 µM (active)
[4]
  Potency: inactive
[5]
  Potency: 0.634 µM (active)

## CCC(=O)Nc1ccc(S(=O)(=O)NCc2ccc3c(c2)CCN3C(=O)c2ccc(C)cc2)cc1
[1]
  Potency: inactive
[2]
  Potency: inactive
[3]
  Potency: inactive

## COc1ccc(C(=O)N(Cc2ccco2)Cc2ccco2)c(O)c1
[1]
  Potency: 0.891 µM (active)
[2]
  Potency: inactive
[3]
  Potency: 17.9 µM (active)
[4]
  Potency: inactive
[5]
  Potency: 7.12 µM (active)

## Cc1cc(C)cc(-c2ccc(C=O)cc2)c1
[1]
  Potency: inactive
[2]
  Potency: inactive
[3]
  Potency: inactive
[5]
  Potency: inactive

## COc1ccc(C2Nc3ccccc3C(=O)N2Cc2ccco2)cc1COc1ccc(N)cc1 (stereo unspecified)
[1]
  Potency: 1.79 µM (active)
[2]
  activity change, negative = inhibition: -17.5% [at 0.022 µM]
[3]
  Potency: 4.49 µM (active)
[4]
  Potency: inactive
[5]
  Potency: 1.79 µM (active)

## O=C1Cc2cc(S(=O)(=O)N3CCN(c4ccc(F)cc4)CC3)ccc2N1
[1]
  Potency: inactive
[2]
  Potency: inactive
[3]
  Potency: inactive
[4]
  Potency: inactive

## NC(=O)C1CCN(c2nc(-c3ccc4ccccc4c3)cs2)CC1
[1]
  Potency: 5.65 µM (active)
[2]
  Potency: inactive
[3]
  Potency: inactive
[4]
  Potency: inactive

## COc1cc(NS(=O)(=O)c2cccc([N+](=O)[O-])c2)c2ncccc2c1
[1]
  Potency: 11.3 µM (active)
[2]
  Potency: 5.65 µM (active)
[3]
  Potency: 3.18 µM (active)

## O=C1Nc2cc(Cl)ccc2/C1=C\c1cc(Cl)c(O)c(Cl)c1
[1]
  Potency: 3.57 µM (active)
[2]
  Potency: inactive
[3]
  Potency: 25.2 µM (active)
[4]
  Potency: inactive
[5]
  Potency: 22.5 µM (active)

## O=S1(=O)N=C(Oc2cccc3ccccc23)c2ccccc21
[1]
  Potency: 2.83 µM (active)
[2]
  Potency: 5.04 µM (active)
[3]
  Potency: 12.7 µM (active)

## O=C(O)c1ccc2c(c1)C(=O)N(CCc1ccc(O)cc1)C2=O
[1]
  Potency: inactive
[2]
  Potency: inactive
[3]
  Potency: inactive
[4]
  Potency: inactive
[5]
  Potency: inactive

## N#Cc1ccc(-c2ccc(CNc3ccc(N4CCOCC4)cc3)cn2)cc1
[1]
  Potency: 6.34 µM (active)
[2]
  Potency: 12.7 µM (active)
[3]
  Potency: inactive
[5]
  Potency: 4.49 µM (active)

## CCOC(=O)c1[nH]c2c(c1C)C(=S)CC(c1ccco1)C2 (stereo unspecified)
[1]
  Potency: 8.96 µM (active)
[2]
  Potency: 12.7 µM (active)
[3]
  Potency: 12.7 µM (active)
[4]
  Potency: inactive
[5]
  Potency: 2.01 µM (active)

## Cc1oc(-c2ccccc2F)nc1CS(=O)(=O)CC(=O)N1CCN(c2cccc(C(F)(F)F)c2)CC1
[1]
  Potency: inactive
[2]
  Potency: inactive
[3]
  Potency: inactive
[5]
  Potency: inactive

## COc1cccc(CNC(=O)c2ccc3c(c2)sc2nc(-c4ccccc4)cn23)c1OC
[1]
  Potency: inactive
[2]
  Potency: inactive
[3]
  Potency: inactive

## N#Cc1nc(-c2ccc(COc3ccccc3)o2)oc1N1CCN(c2ccccc2)CC1
[1]
  Potency: inactive
[2]
  Potency: inactive

## CC(=O)Nc1sc2c(c1-c1csc3ccccc13)CCNC2
[1]
  Potency: inactive
[2]
  Potency: inactive
[3]
  Potency: 15.9 µM (active)
[4]
  Potency: inactive

## O=C1Nc2ccc(Cl)cc2/C1=C\c1cc(Cl)c(O)c(Cl)c1
[1]
  Potency: 10.1 µM (active)
[2]
  Potency: inactive
[3]
  Potency: 12.7 µM (active)
[4]
  Potency: inactive

## Cc1cc(C)nc(NC(=S)N2CCN(c3ccc4cn(C)nc4c3)CC2)c1
[1]
  Potency: inactive
[2]
  Potency: 15.9 µM (active)
[3]
  Potency: 12.7 µM (active)
[4]
  Potency: inactive
[5]
  Potency: 7.12 µM (active)

## CN1CCN(c2ccc(NC(=O)CN(C)Cc3c(O)ccc4ccccc34)cc2)CC1
[1]
  Potency: 7.12 µM (active)
[2]
  Potency: 22.5 µM (active)
[3]
  Potency: 7.12 µM (active)
[4]
  Potency: inactive
[5]
  Potency: 5.04 µM (active)

## O=C(C1CCN(Cc2ccccc2-c2ccccc2F)CC1)N1CCN(Cc2ccccc2)CC1
[1]
  Potency: inactive
[2]
  Potency: inactive
[3]
  Potency: inactive

## Cc1ccc(CCN2C(=O)c3ccc(C(=O)O)cc3C2=O)cc1
[1]
  Potency: inactive
[2]
  Potency: inactive
[3]
  Potency: inactive
[4]
  Potency: inactive

## Cc1sc(NC(=O)Cc2ccc3c(c2)OCO3)nc1-c1ccc2c(c1)CCN2
[1]
  Potency: 20.1 µM (active)
[2]
  Potency: 12.7 µM (active)
[3]
  Potency: 4 µM (active)
[4]
  Potency: inactive
[5]
  Potency: 3.18 µM (active)

## COc1ccc(C2=NN(CC(=O)NCCc3ccc(OC)c(OC)c3)C(=O)CC2)cc1
[1]
  Potency: inactive
[2]
  Potency: inactive
[3]
  Potency: inactive
